Test results taken from PubChem BioAssay (NCI).
The panel holds about 83,000 compounds, 20% with a hit somewhere; the sample as a whole holds those more often.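 96-well plates, one dose, 48 hours. Percent growth reported; active if below 10.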 Unmarked numbers belong to inactive results. The source made the active and inactive calls.

tested on: MCF7 breast; experiment: NCI-60 one-dose screen, 48 h (100 = growth as untreated, 0 = no growth, -100 = all killed); settings: 10 µM

| Compound | growth |
| --- | --- |
| COc1c(B(O)O)cccc1-c1nc2ccc3[nH]ncc3c2c2c1C1CCC2C1 (stereo unspecified) | 61.8% |
| O=C(Nc1ccc(Cl)cc1F)c1cc(F)ccc1O | 3.15% (active) |
| O=c1oc2ccc(I)cc2c(=O)n1-c1ccc(I)cc1F | 2.88% (active) |
| NCCNc1nc2ccc(F)cc2c2c(=O)c3cc(F)ccc3sc12 | -15.2% (active) |
| O=C(Nc1ccc(Br)cc1F)c1cc(F)ccc1O | 3.43% (active) |
| Cc1ccc(Nc2nc(N)c3ccccc3n2)cc1Cl | 68.7% |
| O=C1c2cc(I)ccc2Oc2cc([N+](=O)[O-])ccc2N1c1ccc(Cl)cc1F | 80.7% |
| CC1=C(C(=O)OCC2CCN(C(=O)OC(C)(C)C)CC2)[C@H](c2cccc(Br)c2)C2=C(CC(C)(C)CC2=O)N1 | 13.8% |
| O=C(c1ccccc1)N(C(=S)NCCc1ccc(Cl)cc1)c1ccc(Cl)cc1 | 20.8% |
| C#CCn1cc(C=C2C(=O)NC(=O)NC2=O)c2cc(Cl)ccc21 | 72.4% |
| O=c1oc2ccc(Br)cc2c(=O)n1-c1ccc(F)cc1F | 2.33% (active) |
| O=C(Nc1ccc(Br)cc1F)c1cc(I)ccc1O | 5.42% (active) |
| O=c1oc2ccc(Cl)cc2c(=O)n1-c1cc(C(F)(F)F)cc(C(F)(F)F)c1 | 2.18% (active) |
| O=c1oc2ccc(Br)cc2c(=O)n1-c1ccc(I)cc1F | 1.41% (active) |
| O=c1oc2ccc(-c3ccc(F)cc3F)cc2c(=O)n1-c1cccc(C(F)(F)F)c1 | 3.59% (active) |
| O=c1oc2ccc(F)cc2c(=O)n1-c1ccc(Br)cc1F | -3.48% (active) |
| O=c1oc2ccc(I)cc2c(=O)n1-c1ccc(Br)cc1F | 1.77% (active) |
| Cc1nc(Nc2ccccn2)sc1C(=O)/C=C/c1ccc(Cl)cc1 | 17.6% |

| Compound | growth |
| --- | --- |
| COc1ccc2sc(N(Cc3cccnc3)C(=O)c3ccc(C#N)cc3)nc2c1 | 87% |
| COc1cccc(C2=NN3C(C2)c2ccccc2OC3c2ccc(/C=C3\SC(=O)NC3=O)cc2)c1 (stereo unspecified) | 90.7% |
| O=C1c2cc(Br)ccc2Oc2cc([N+](=O)[O-])ccc2N1c1ccc(I)cc1F | 97.1% |
| O=c1oc2ccc(Cl)cc2c(=O)n1-c1ccc(Cl)cc1F | 0.727% (active) |
| CC[C@]1(O)C[C@@H]2CN(CCc3c([nH]c4ccccc34)[C@@](C(=O)OC)(c3cc4c(cc3OC)N(C)[C@H]3[C@@](O)(C(=O)OC)[C@H](OC(=O)CCCBr)[C@]5(CC)C=CCN6CC[C@]43[C@@H]65)C2)C1 | 12.9% |
| O=C1c2cc(Cl)ccc2Oc2cc([N+](=O)[O-])ccc2N1c1ccc(F)cc1F | 86.6% |
| COc1ccccc1N1C(=N)S/C(=C\c2ccc(OCc3ccccc3F)cc2)C1=O | 33% |
| CC[C@]1(O)C[C@@H]2CN(CCc3c([nH]c4ccccc34)[C@@](C(=O)OC)(c3cc4c(cc3OC)N(C)[C@H]3[C@@](O)(C(=O)OC)[C@H](OC(C)=O)[C@]5(CC)C=CCN6CC[C@]43[C@@H]65)C2)C1 | 10.6% |
| O=c1c2cc(F)ccc2sc2c(NCCCNCCO)nc3ccc(Cl)cc3c12 | 31% |
| COc1cc2cc3c(=O)n4c(cc5cc(OC)ncc54)c(=O)n3c2cn1 | 95.4% |
| Nc1ccc(-c2nn3c(CCC(=O)c4nc5ncccc5[nH]4)nnc3s2)c(O)c1 | 84.7% |
| O=c1oc2ccc(Br)cc2c(=O)n1-c1ccc(Cl)cc1F | 3.69% (active) |
| COc1ccc(/C=C2\NC(=O)NC2=O)cc1O | 100% |
| CN(C)c1ccc(/C=C/c2ccnc3c(O)cccc23)cc1 | 18.2% |
| O=C(c1ccccc1)N(C(=S)NCCc1ccc(Cl)cc1)c1ccccc1 | 38.6% |
| O=c1oc2ccc(Cl)cc2c(=O)n1-c1ccc(F)cc1F | 5.09% (active) |
| O=C(Nc1ccc(Cl)cc1F)c1cc(I)ccc1O | 47% |
| O=C(CCc1nnc2sc(Cc3ccccc3Cl)nn12)c1nc2ncccc2[nH]1 | 80% |
